# Only some compounds are listed: those with a hit (about 19% of all), similar ones and a draw of the others.
# IL-1B inflam inh – inflammasome signaling inhibition, IL-1 beta readout. THP-1 LPS/ATP IL-1B secretion, AlphaLISA, 16 h; hits give low values. activity change, % at 57.5 µM. 360,000 tested, 4.7% active. AID 743279; in the data active = activity change below about -50%; inconclusive = mostly about -30% to -49%
#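 THP-1 cells pretreated 1 hr with compounds (up to 57.5 uM final), then stimulated with LPS (250 ng/mL final) plus ATP (1.25 mM final); secreted IL-1B measured by AlphaLISA after 16 hr, decreased signal indicating inhibition.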
# DT40 TDP1 CPT – growth inhibition of DT40 Tdp1-/-;hTDP1 cells with camptothecin (screen for TDP1 inhibitors) | Potency, µM (top dose mostly 46.2 µM), for inactives: at the highest dose activity change, negative = growth inhibition, usual class: inhibitors | chicken DT40 Tdp1-/-;hTDP1 cells + 20 nM CPT, ATP luminescence, 48 h | 420,000 tested, 12% active; note: potency is the fitted concentration of half-maximal effect; nearly all actives have a fitted effect of over 55% in size
#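 Chicken DT40 Tdp1-/- cells stably complemented with human TDP1 were seeded at 400 cells/well in medium containing 20 nM camptothecin, exposed to pin-transferred compounds, and grown at 37 °C for at least 48 hr. Viability was read as ATP luminescence.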
# HT1080 IDH1KD tx – HT-1080 IDH1 knockdown cell toxicity (counter line) | HT-1080 IDH1 knockdown viability, ATP luminescence, 48 h | Potency, µM (top dose mostly 46.1 µM), for the others: at the highest dose activity, negative = toxicity, most hits filed as cytotoxic | 360,000 tested, 2% active | AID 686971;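 note: potency is the fitted concentration of half-maximal effect; 0% = DMSO wells and -100% = cell-free medium wells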
#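 IDH1KD HT-1080 cells, 750/well, RPMI + 5% FBS; compound pinned after 2 h settling; 48 h, 37 °C; CellTiter-Glo luminescence; % activity normalised to DMSO and no-cell wells; curves fitted, classed by r2 and efficacy.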
# DT40 TDP1 no CPT – qHTS for Inhibitors of human tyrosyl-DNA phosphodiesterase 1 (TDP1): qHTS in cells in absence of CPT. DT40 Tdp1-/- hTDP1 cells, no CPT, ATP luminescence, 48 h. Potency, µM (top dose mostly 46.2 µM), for the others: top-dose activity change, negative = growth inhibition, hits mostly inhibitors. 420,000 tested, 15% active; note: potency is the fitted concentration of half-maximal effect; nearly all actives have a fitted effect of over 55% in size
#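 Chicken DT40 Tdp1-/- cells complemented with human TDP1, screened without camptothecin (DMSO vehicle only), 400 cells/well. Compounds pin-transferred, cells incubated at 37 °C for at least 48 hr. Growth read as ATP-dependent luminescence (CellTiter-Glo, 30 min at RT).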
# HT1080NT lethal – kills 2HG-producing HT-1080-NT fibrosarcoma cells | HT-1080-NT fibrosarcoma viability, CellTiter-Glo ATP luminescence, 48 h | Potency, µM (titrated, usually from 46.1 µM), for inactives: top-dose activity, negative = less viability, usual class: cytotoxic | 360,000 tested, 1.6% active | AID 686970;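 note: NT is the 2HG producing partner of a matched IDH1 knockdown line; potency is the fitted concentration of half-maximal effect; 0% = DMSO-treated cells and -100% = media-only wells without cells; nearly all actives have a fitted effect of over 55% in size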
#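 Fibrosarcoma NT cells, 750 per well in 5% FBS RPMI, were exposed to compound for 48 hours. Viability: CellTiter-Glo luminescence.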
# Active calls of the source: *; ? = inconclusive; / = no result given; [ ] = another dose, or the depositor's remark. Unless noted, calls come from the whole dose curve; as a rule, active = well fitted curve in the direction sought with a large enough effect; inconclusive = small, poorly fitted or top-dose-only effect, or another doubt; inactive = no such curve, though single readings can be large; an effect the other way counts as inactive or inconclusive. Unless noted, % is set by controls: 0 for no effect and ±100 for the full control effect.
SMILES,IL-1B inflam inh,DT40 TDP1 CPT,HT1080 IDH1KD tx,DT40 TDP1 no CPT,HT1080NT lethal
CCNc1ncc2nc(-c3cccs3)c(=O)n(Cc3ccc(F)cc3)c2n1,/,0%,/,0%,/
Cc1ccc2[nH]c3c(=O)n(CC(=O)N(C)c4cc(Cl)ccc4C)ncc3c2c1,/,18µM*,/,15µM*,/
COc1ccc2c(c1)CC(C(=O)NCCCN1CCN(c3cccc(Cl)c3)CC1)CO2 (stereo not given),/,18µM*,/,18µM*,/
Cc1cc(Nc2cccc(Cl)c2)nc2ccc(NC(=O)c3cccc(N(C)C)c3)cc12,/,13µM*,/,7.3µM*,/
Nc1cccnc1-n1nc(C(F)(F)F)cc1C(F)(F)F,16,-1%,0%,-3%,-4%
Cc1ccnc(NC(=O)c2cc(-c3ccc(Cl)s3)nc3ccccc23)c1,11,10µM*,-3%,18µM*,-20%
Cc1cc(C(=O)Nc2ccc(Cl)cc2)c(C)n1-c1ccccc1,-91*,0%,?,-25%,?
O=C(CNC(=O)c1cccc([N+](=O)[O-])c1)OCCCC(=O)c1ccc(F)cc1,15,-20%,2%,-20%,1%
CCN(CC)C(=O)c1[nH]cnc1C(=O)NCC(=O)OCc1ccccc1,15,-1%,9%,-18%,2%
COc1ccc(N2Cc3cccc(C(=O)Nc4ccc(Cl)cc4)c3C2=O)cc1,/,8.2µM*,/,21µM*,/
O=C(O)Cc1sc(N/N=C\c2ccccc2)nc1-c1ccccc1,3,-9%,13%,23µM*,1%
C=C(C)CN(CC)C(=O)CC1C(=O)NCCN1C (stereo not given),6,10%,2%,-2%,3%
CC(C)(C)NS(=O)(=O)c1ccc(OCC(=O)NCc2ccco2)cc1,6,5%,-9%,5%,-1%
Cc1c(C)n(C)c2ccc(C(=O)NCCCN3CCCCC3C)cc12 (stereo not given),?,-19%,-16%,16%,-5%
COc1cc(C2c3[nH]c4ccccc4c3CC3COC(=O)N32)cc(OC)c1O (stereo not given),36,0.29µM*,?,0.29µM*,?
O=C(NC(c1ccc(Cl)cc1)c1cnccn1)C1CCN(CCCc2ccccc2)CC1 (stereo not given),?,23µM*,?,?,?
CC(C)C(NC(=S)NCc1ccccc1)C(=O)O (stereo not given),26,-4%,10%,3%,14%
COc1cccc(-c2nn(C)c3sc(C(=O)NCc4ccco4)cc23)c1,-56*,21µM*,?,-27%,-21%
COc1cc2[nH]cc(C(=O)NCc3cccs3)c(=O)c2cc1OC,-9,-10%,?,-16%,20µM*
COc1ccc(-c2nn(-c3ccccc3)cc2/C=C/C(=O)O)cc1[N+](=O)[O-],10,?,18µM*,23µM*,-13%
CCn1c2c(c(=O)n3ncc(C(=O)Nc4ccc(F)cc4Cl)c13)CN(Cc1ccc(OC)cc1)CC2,/,?,/,23µM*,/
Cc1ccc(-c2nc3nc(C)cc(C)n3c2Nc2ccc3c(c2)OCCO3)cc1,/,?,/,-42%,/
CCN1C=C(Cc2ccccc2C)C2=C(C1)C(c1ccccc1C)C(C#N)=C(N)O2 (stereo not given),?,16µM*,?,21µM*,?
COc1ccc(/C=N/N(C)C2=NS(=O)(=O)c3ccccc32)cc1,-6,9%,-9%,-4%,10%
CNC(=O)Nc1ccc(S(N)(=O)=O)cc1,7,11%,12%,5%,-11%
SMILES,IL-1B inflam inh,DT40 TDP1 CPT,HT1080 IDH1KD tx,DT40 TDP1 no CPT,HT1080NT lethal
COc1ccc(C(=O)N2CCN(S(=O)(=O)c3ccc(Cl)cc3)CC2)cc1S(=O)(=O)N1CCOCC1,-5,3%,-2%,?,2%
O=C(COc1ccccc1)NC(NC(=S)Nc1ccccc1O)C(Cl)(Cl)Cl (stereo not given),-4,?,?,-28%,-1%
COc1cccc(C2c3[nH]c4ccccc4c3CCN2Cc2cnc(C)s2)c1OC (stereo not given),-8,?,?,15µM*,?
N/C(=N\O)c1ccc(N2CCN(c3ncccc3C(F)(F)F)CC2)nc1,22,?,-27%,18µM*,-22%
CC1=C(C(=O)OC2CCCCC2)C(c2ccco2)C2=C(CC(C)(C)CC2=O)N1 (stereo not given),-14,18µM*,1%,?,6%
C[C@@H]1CN([C@@H](C)CO)C(=O)c2cc(NC(=O)Nc3cccc4ccccc34)ccc2O[C@@H](C)CCCCO[C@H]1CN(C)C(=O)c1ccccc1,37,?,-3%,21µM*,5%
CCCc1nc(-c2cc3ccc(C)cc3[nH]c2=O)no1,-4,-27%,5%,-6%,2%
Cc1ccc2c(c1)CO[C@@]21O[C@H](CCO)C[C@H](O)[C@H]1O,20,-6%,5%,-8%,11%
CC(C)CC1C(=O)N(Cc2cn(Cc3ccco3)nn2)CCS(=O)(=O)N1Cc1ccc(-c2ccc(Cl)cc2)cc1 (stereo not given),-53*,18µM*,?,13µM*,?
O=C(CSc1nnc(-c2c[nH]c3ccccc23)o1)N1c2ccccc2CCc2ccccc21,-68*,16µM*,2%[9.24 µM],16µM*,?
CC(=O)Nc1ccc(CNc2nc(NCC3CC3)nc3ccsc23)cc1,-105*,18µM*,?,?,?
Cn1c(=O)c2c(nc(CN3CCc4ccccc4C3)n2Cc2ccccc2)n(C)c1=O,-17,23µM*,-24%,15µM*,-17%
COC(=O)C(CO)Nc1ncnc2onc(-c3ccc(F)cc3)c12 (stereo not given),21,27%,-13%,-14%,-11%
CCOc1ccc(N(C)S(=O)(=O)c2ccc3[nH]cc(C(=O)NCCOC)c(=O)c3c2)cc1,4,13µM*,-15%,?,-1%
